This note sets out measurements from PubChem BioAssay (NCI).

Test systems include NCI-H23 lung; NCI-H226 lung; NCI-H322M lung; HOP-62 NSCLC; NCI-H460 lung; HOP-92 NSCLC; NCI-H522 lung; A549/ATCC NSCLC; 786-0 renal; COLO 205 colon; DU-145 prostate; K-562 leukemia; MALME-3M melanoma; MDA-MB-231 breast; RXF 393 renal; SF-268 CNS; SF-295 CNS; SF-539 CNS; UACC-257 melanoma; M14 melanoma.
Holding throughout (experiment): NCI-60 one-dose screen, 48 h (100 = growth as untreated, 0 = no growth, -100 = all killed)
What all share (conditions): 10 µM unless noted

The panel holds about 83,000 compounds, 20% with a hit somewhere; the sample as a whole holds those more often.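 Compound tested at a single concentration for 48 hours in 96-well plates; a percent growth value below 10 was scored as active.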 Unmarked numbers belong to inactive results. Calls of active or inactive are those of the source.

For the molecule `C=C1C(=O)O[C@H]2[C@H]1CC/C(CNC(=O)/C=C/c1ccc(Br)cc1)=C\CC[C@@]1(C)O[C@@H]21`, the growth in the assay with NCI-H23 lung is -9.66% (active); in the assay on NCI-H226 lung, 12.3%; with NCI-H322M lung, 39.6%; in the assay on HOP-62 NSCLC, 41.2%; with NCI-H460 lung, 4.75% (active); with HOP-92 NSCLC, -26.2% (active). For the same molecule, the growth with NCI-H522 lung is -71.2% (active); in the assay with A549/ATCC NSCLC, 14.2%; with 786-0 renal, -63.4% (active); in the assay with COLO 205 colon, -64.9% (active); in the assay with DU-145 prostate, -98.7% (active); in the assay on K-562 leukemia, 0.48% (active). Also, the growth in the assay on MALME-3M melanoma was -78% (active); in the assay with MDA-MB-231 breast it was -80.6% (active); in the assay on RXF 393 renal, -89.2% (active); with SF-268 CNS it was -29.4% (active); with SF-295 CNS, 49.6%; in the assay with SF-539 CNS it was -91.7% (active). Also, the growth in the assay on UACC-257 melanoma was -40.5% (active); with M14 melanoma, -72.4% (active).
With `Cc1nccc2c3ccc(OCc4cn(-c5ccc(Cl)cc5)nn4)cc3n(CCCc3ccccc3)c12`, the growth in the assay with NCI-H23 lung is 70.5%; in the assay on NCI-H226 lung, -10.9% (active); with NCI-H322M lung it was 50%; in the assay with HOP-62 NSCLC it was 6.51% (active); in the assay with NCI-H460 lung, 14.4%; with HOP-92 NSCLC, 26.6%. The growth in the assay with NCI-H522 lung was 46.6%; in the assay on A549/ATCC NSCLC, 4.77% (active); in the assay on 786-0 renal, -72.6% (active); in the assay with COLO 205 colon it was -3.42% (active); in the assay with DU-145 prostate, 27.6%; with K-562 leukemia it was 11.1%. In addition, the growth in the assay with MALME-3M melanoma is -7.83% (active); in the assay with MDA-MB-231 breast, 27.4%; with RXF 393 renal, -2.27% (active); in the assay with SF-268 CNS, -5.93% (active); in the assay with SF-295 CNS it was 8.27% (active); in the assay with SF-539 CNS, -16.5% (active). Besides, the growth was -34.6% (active) in the assay with UACC-257 melanoma and -73.2% (active) with M14 melanoma.
Turning to `O=C(Nc1cccc(Cl)c1)c1cc(Cl)ccc1O`, the growth in the assay with NCI-H23 lung was 0.837% (active); with NCI-H226 lung, -2.52% (active); in the assay with NCI-H322M lung, 4.17% (active); in the assay with HOP-62 NSCLC it was 5.65% (active); with NCI-H460 lung, 2.08% (active); with HOP-92 NSCLC it was -32% (active). The growth with NCI-H522 lung was -2.31% (active); in the assay on A549/ATCC NSCLC it was 14.7%; in the assay with 786-0 renal, 5.54% (active); with COLO 205 colon it was 78.6%; in the assay on DU-145 prostate, 24.1%; with K-562 leukemia it was 15.5%. Besides, the growth with MALME-3M melanoma was -17.8% (active); in the assay on MDA-MB-231 breast, 1.35% (active); in the assay on RXF 393 renal, -12.3% (active); with SF-268 CNS, 18%; in the assay on SF-295 CNS, -60.3% (active); with SF-539 CNS, 19.4%. The values for the growth with UACC-257 melanoma and in the assay on M14 melanoma were -4.11% (active) and 8.3% (active), respectively.
As to `O=C(Cc1ccc(/C=C/C(=O)c2ncc[nH]2)cc1)Nc1ccc(C(F)(F)F)cc1`, the growth in the assay with NCI-H23 lung is 33.4%; in the assay with NCI-H226 lung it was 78.9%; in the assay with NCI-H322M lung it was 71.5%; in the assay with HOP-62 NSCLC, 25.8%; in the assay on NCI-H460 lung it was 27.1%; with HOP-92 NSCLC, 70%. Also, the growth in the assay with NCI-H522 lung is 54.7%; with A549/ATCC NSCLC, 30.8%; in the assay on 786-0 renal it was -43.1% (active); with COLO 205 colon, 36.3%; in the assay with DU-145 prostate, 16.5%; in the assay on K-562 leukemia it was 4.21% (active). Also, the growth in the assay with MALME-3M melanoma was 86.2%; with MDA-MB-231 breast, 32.5%; in the assay with RXF 393 renal it was 34%; with SF-268 CNS, 14.4%; in the assay on SF-295 CNS, 22.9%; in the assay with SF-539 CNS it was -10.1% (active). The growth in the assay with UACC-257 melanoma was 82.1%; in the assay on M14 melanoma it was 25.1%.
For `C=C(C)[C@@H]1CC[C@]2(CO)CC[C@]3(C)[C@H](CC[C@@H]4[C@@]5(C)CCCNC(C)(C)[C@@H]5CC[C@]43C)[C@@H]12`, the growth is 62.6% in the assay on NCI-H23 lung; 84.4% in the assay with NCI-H226 lung; 69.8% in the assay with NCI-H322M lung; 79% in the assay on HOP-62 NSCLC; -54.4% (active) in the assay with NCI-H460 lung; 82% in the assay with HOP-92 NSCLC. The growth in the assay on NCI-H522 lung is 64.2%; in the assay with A549/ATCC NSCLC, 44.9%; in the assay with 786-0 renal, 30.2%; in the assay with COLO 205 colon, -63.5% (active); in the assay on DU-145 prostate it was 49.5%; in the assay with K-562 leukemia it was -26.6% (active). The growth in the assay with MALME-3M melanoma was -65.4% (active); in the assay on MDA-MB-231 breast, 46.8%; with RXF 393 renal it was 48.4%; with SF-268 CNS, 61.2%; in the assay on SF-295 CNS, 40.4%; with SF-539 CNS it was 34.3%. The growth in the assay on UACC-257 melanoma is -8.72% (active); in the assay with M14 melanoma, -49.8% (active).
As for `O=C(CCN1CCCC1)Nc1ccc2c(Nc3ccccc3)c3ccccc3nc2c1`, the growth in the assay with NCI-H23 lung was 22.1%; in the assay with NCI-H226 lung, 41.9%; with NCI-H322M lung, 7.35% (active); in the assay on HOP-62 NSCLC it was 12.1%; in the assay on NCI-H460 lung, -60.7% (active); with HOP-92 NSCLC, 14.3%. The growth with NCI-H522 lung is -33.7% (active); with A549/ATCC NSCLC, 10.1%; in the assay on 786-0 renal, 10.1%; with COLO 205 colon, -37.4% (active); with DU-145 prostate, -28.5% (active); with K-562 leukemia, 0.263% (active). Further, the growth was -85.1% (active) with MALME-3M melanoma; 3.81% (active) in the assay with MDA-MB-231 breast; 8.26% (active) with RXF 393 renal; 26.1% in the assay with SF-268 CNS; 33.4% in the assay with SF-295 CNS; -62.5% (active) with SF-539 CNS. The growth in the assay on UACC-257 melanoma was -39.5% (active); in the assay on M14 melanoma, -77.4% (active).
`CC1NC(=S)NC(=O)/C1=C/c1cc(=O)oc2c1ccc1ccccc12` (stereo not given): the growth was 93.8% in the assay with NCI-H23 lung; 86.1% with NCI-H226 lung; 101% with NCI-H322M lung; 82.1% with HOP-62 NSCLC; 102% in the assay with NCI-H460 lung; 75.9% with HOP-92 NSCLC. Also, the growth was 73.8% with NCI-H522 lung; 81.3% in the assay on A549/ATCC NSCLC; 107% in the assay with 786-0 renal; 104% in the assay with COLO 205 colon; 108% in the assay on DU-145 prostate; 94.6% in the assay with K-562 leukemia. Also, the growth was 90.9% in the assay with MALME-3M melanoma; 95.1% in the assay with MDA-MB-231 breast; 101% in the assay on RXF 393 renal; 97% in the assay on SF-268 CNS; 100% in the assay on SF-295 CNS; 96.8% in the assay on SF-539 CNS. Further, the growth was 80.5% in the assay on UACC-257 melanoma and 94.9% in the assay with M14 melanoma.
On to `CC(=O)c1c(-c2ccc(OC(F)(F)F)cc2)nc2ccccn12`, for which the growth with NCI-H23 lung is 95.4%; in the assay with NCI-H226 lung it was 91%; in the assay on NCI-H322M lung it was 90.4%; with HOP-62 NSCLC, 88.9%; with NCI-H460 lung it was 103%; in the assay with HOP-92 NSCLC it was 91%. Also, the growth in the assay with NCI-H522 lung was 51.5%; in the assay with A549/ATCC NSCLC, 62.8%; with 786-0 renal it was 99%; with COLO 205 colon it was 95.8%; in the assay with DU-145 prostate it was 101%; in the assay with K-562 leukemia it was 113%. The growth in the assay on MALME-3M melanoma is 88.9%; in the assay with MDA-MB-231 breast, 94%; in the assay with RXF 393 renal it was 108%; in the assay on SF-268 CNS it was 94.3%; in the assay on SF-295 CNS, 90.2%; in the assay with SF-539 CNS, 92.3%. The growth in the assay on UACC-257 melanoma is 81.8%; in the assay with M14 melanoma it was 89.8%.
